Experimental data taken from PubChem BioAssay.
Calls of active or inactive are those of the source.

Experiments:
[1] = test system: PRMT1 (protein arginine N-methyltransferase 1); assay: PRMT1 binders on small-molecule microarrays, primary screen, biochemical, small-molecule microarray, 635 nm fluorescence (AID 1088); details: small-molecule microarray binding, higher = more signal;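 further: binding of Prmt1 protein to compounds spotted on small-molecule microarray slides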
[2] = yeast growth modulation, basal conditions, primary screen, YJM789 clinical isolate, OD600, 24 h (AID 1089);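 further: growth of clinical yeast isolate S. cerevisiae YJM 789 seeded 1000 cells per well; test concentration not given here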; details: S. cerevisiae YJM789 growth, higher = more signal, called active from +8 up or from −8 down
[3] = fission yeast growth modulation, primary screen, strain 972, OD600, 24 h, no modulator (AID 1090);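 further: basal condition with compound alone and no growth modifier present; test concentration not given here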; details: S. pombe 972 growth, higher = more signal, called active from +8 up or from −8 down
[4] = S. cerevisiae growth modulation with rapamycin, primary screen, strain BY4716, OD600, 96 h (AID 1091); details: higher = more signal, called active from +8 up or from −8 down; further: test concentration not given here
[5] = biological target: Torsin-1A-interacting protein 2 (Homo sapiens) (UniProt Q8NFQ8); assay: LULL1 binders on small-molecule microarray, primary screen, cell lysate, human LULL1 lysate, 635/667 nm fluorescence (AID 1092); details: hLULL1 lysate binding, 635 nm fluorescence, higher = more signal;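 further: probe is lysate of COS7 cells overexpressing human LULL1; score merges per-feature 667 nm fluorescence with signal-to-noise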
Chain of Torsin-1A-interacting protein 2 (Homo sapiens) (Q8NFQ8 whole entry, looked up): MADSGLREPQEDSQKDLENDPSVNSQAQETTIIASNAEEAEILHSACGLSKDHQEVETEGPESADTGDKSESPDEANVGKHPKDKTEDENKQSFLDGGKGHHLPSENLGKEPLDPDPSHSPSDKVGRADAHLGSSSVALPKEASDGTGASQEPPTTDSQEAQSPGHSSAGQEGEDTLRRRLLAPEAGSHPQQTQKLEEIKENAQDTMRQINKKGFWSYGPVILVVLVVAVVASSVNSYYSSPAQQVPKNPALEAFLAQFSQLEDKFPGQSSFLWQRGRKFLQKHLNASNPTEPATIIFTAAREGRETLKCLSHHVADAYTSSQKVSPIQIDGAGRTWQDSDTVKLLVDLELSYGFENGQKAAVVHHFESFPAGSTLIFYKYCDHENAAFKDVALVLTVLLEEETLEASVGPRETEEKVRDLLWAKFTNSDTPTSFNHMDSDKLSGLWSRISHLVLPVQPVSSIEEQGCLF

[6] = E. coli growth modulation, two-sided OD650, primary screen, E. coli filamentation project, strain DRC41, 24 h (AID 1093); details: OD650, 24 h, higher = more signal, called active from +8 up or from −8 down;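 further: MC1000 strain lacking acrAB efflux and sulA so SOS filamentation is blocked; test concentration not given here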
[7] = small-molecule microarray binders of probe aLefty2, primary screen, biochemical, biotinylated probe, 635/667 nm fluorescence (AID 1094); details: higher = more signal;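 further: score merges spot fluorescence near 667 nm with spot signal-to-noise ratio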
[8] = test system: Noggin (protein binding on small-molecule microarray); assay: Noggin binders on small-molecule microarray, primary screen, biochemical, 635/667 nm fluorescence (AID 1095); details: 635 nm fluorescence, higher = more signal;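 further: score merges 667 nm feature fluorescence with signal to noise over triplicate slides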
[9] = biological target: Neurogenic locus notch homolog protein 3 (Homo sapiens) (UniProt Q9UM47); assay: NOTCH3 binders on small-molecule microarray, primary screen, biochemical, 635/667 nm fluorescence (AID 1096); details: NOTCH3 binding, 635 nm fluorescence, higher = more signal
Chain of Neurogenic locus notch homolog protein 3 (Homo sapiens) (Q9UM47 whole entry, looked up): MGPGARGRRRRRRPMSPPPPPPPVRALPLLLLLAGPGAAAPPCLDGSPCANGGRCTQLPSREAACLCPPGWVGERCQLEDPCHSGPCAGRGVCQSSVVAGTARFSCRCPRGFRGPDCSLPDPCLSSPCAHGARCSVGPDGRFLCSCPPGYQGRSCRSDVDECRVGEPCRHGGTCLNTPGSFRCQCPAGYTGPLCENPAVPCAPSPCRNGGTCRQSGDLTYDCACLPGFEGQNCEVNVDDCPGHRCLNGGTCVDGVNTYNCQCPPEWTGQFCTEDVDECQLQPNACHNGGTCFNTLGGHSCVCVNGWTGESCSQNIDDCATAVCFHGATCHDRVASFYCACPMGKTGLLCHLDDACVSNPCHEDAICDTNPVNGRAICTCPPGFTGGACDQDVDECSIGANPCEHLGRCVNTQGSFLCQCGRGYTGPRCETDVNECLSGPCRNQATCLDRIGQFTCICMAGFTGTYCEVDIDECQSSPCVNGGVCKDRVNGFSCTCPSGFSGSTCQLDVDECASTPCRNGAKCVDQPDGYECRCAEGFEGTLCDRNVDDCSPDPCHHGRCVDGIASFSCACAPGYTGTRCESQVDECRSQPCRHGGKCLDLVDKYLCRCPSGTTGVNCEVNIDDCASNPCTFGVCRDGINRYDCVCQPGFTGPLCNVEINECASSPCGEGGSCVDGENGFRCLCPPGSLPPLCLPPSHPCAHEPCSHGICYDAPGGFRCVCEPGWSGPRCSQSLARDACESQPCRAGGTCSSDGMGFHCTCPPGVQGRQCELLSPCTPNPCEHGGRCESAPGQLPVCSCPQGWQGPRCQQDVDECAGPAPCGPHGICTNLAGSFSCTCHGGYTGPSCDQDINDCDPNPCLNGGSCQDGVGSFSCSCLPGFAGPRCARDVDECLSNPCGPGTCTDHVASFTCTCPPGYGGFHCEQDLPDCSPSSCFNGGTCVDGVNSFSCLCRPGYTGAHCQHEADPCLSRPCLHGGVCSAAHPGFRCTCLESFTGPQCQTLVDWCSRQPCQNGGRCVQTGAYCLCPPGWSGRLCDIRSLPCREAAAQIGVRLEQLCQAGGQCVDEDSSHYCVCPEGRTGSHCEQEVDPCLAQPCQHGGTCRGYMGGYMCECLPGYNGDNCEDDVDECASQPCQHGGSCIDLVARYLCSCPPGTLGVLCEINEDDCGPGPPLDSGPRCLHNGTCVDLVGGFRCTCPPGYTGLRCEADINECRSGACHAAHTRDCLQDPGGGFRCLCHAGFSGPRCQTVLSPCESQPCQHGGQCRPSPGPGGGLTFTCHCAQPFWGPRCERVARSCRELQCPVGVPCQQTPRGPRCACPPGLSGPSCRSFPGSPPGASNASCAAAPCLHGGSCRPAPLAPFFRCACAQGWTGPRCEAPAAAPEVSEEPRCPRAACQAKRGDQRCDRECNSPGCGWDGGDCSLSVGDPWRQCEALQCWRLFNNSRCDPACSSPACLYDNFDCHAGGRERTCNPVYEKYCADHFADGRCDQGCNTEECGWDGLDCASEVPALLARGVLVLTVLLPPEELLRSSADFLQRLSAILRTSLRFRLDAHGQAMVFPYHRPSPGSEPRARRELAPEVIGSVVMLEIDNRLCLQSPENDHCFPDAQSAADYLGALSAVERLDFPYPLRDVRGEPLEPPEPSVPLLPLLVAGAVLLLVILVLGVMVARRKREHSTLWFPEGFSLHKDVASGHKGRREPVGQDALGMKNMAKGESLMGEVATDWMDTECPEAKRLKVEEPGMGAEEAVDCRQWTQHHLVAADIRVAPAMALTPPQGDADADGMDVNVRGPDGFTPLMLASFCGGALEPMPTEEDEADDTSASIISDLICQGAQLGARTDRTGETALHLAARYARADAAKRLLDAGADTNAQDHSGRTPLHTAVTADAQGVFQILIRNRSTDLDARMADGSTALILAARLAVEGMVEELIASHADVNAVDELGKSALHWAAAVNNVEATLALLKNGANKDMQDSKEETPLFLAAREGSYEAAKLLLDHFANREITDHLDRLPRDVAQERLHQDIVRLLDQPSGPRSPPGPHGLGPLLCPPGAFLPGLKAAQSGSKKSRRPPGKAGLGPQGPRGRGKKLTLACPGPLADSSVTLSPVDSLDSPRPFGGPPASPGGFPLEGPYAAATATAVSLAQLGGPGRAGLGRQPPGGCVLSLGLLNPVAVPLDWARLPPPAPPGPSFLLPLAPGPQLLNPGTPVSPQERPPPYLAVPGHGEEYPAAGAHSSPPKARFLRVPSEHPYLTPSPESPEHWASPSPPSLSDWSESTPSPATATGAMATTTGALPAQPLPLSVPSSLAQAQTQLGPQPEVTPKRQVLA

[10] = small-molecule microarray binders of probe aEGFR, primary screen, biochemical, biotinylated probe, 635/667 nm fluorescence (AID 1097); details: higher = more signal;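 further: probe is a biotinylated anti-EGFR antibody binding compounds printed on slides; score combines fluorescence near 667 nm and signal to noise of each spot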
[11] = test system: Plasmodium falciparum Sir2 (PF13_0152, Sir2A); assay: pfSir2 binders on small-molecule microarrays, primary screen, biochemical, small-molecule microarray, 635 nm fluorescence (AID 1098); details: small-molecule microarray binding, fluorescence 635 nm; higher = more signal;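 further: score merges spot fluorescence intensity with its signal-to-noise ratio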
[12] = small-molecule microarray binders of probe aDKK1, primary screen, biochemical, biotinylated probe, 635/667 nm fluorescence (AID 1099); details: higher = more signal;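 further: score merges 667nm spot fluorescence with signal to noise across triplicate slides; reference of the scale not given here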
[13] = small-molecule microarray binders of probe aCHRDL2, primary screen, biochemical, biotinylated probe, 635/667 nm fluorescence (AID 1100); details: higher = more signal
[14] = splicing luciferase reporter signal modulators, primary screen, spliceosome inhibition project, cell-based, HEK293, splice +/- reporter (AID 1101); details: luminescence, 24 h, higher = more signal, called active from +8 up or from −8 down;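 further: HEK293 cells carrying a splicing-competent luciferase reporter gene; test concentration not given here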
[15] = biological target: Fibroblast growth factor 10 (Homo sapiens) (UniProt O15520); assay: FGF10 binders on small-molecule microarrays, primary screen, biochemical, small-molecule microarray, 635 nm fluorescence (AID 1102); details: FGF10 binding, fluorescence 635 nm, higher = more signal
Chain of Fibroblast growth factor 10 (Homo sapiens) (O15520 whole entry, looked up): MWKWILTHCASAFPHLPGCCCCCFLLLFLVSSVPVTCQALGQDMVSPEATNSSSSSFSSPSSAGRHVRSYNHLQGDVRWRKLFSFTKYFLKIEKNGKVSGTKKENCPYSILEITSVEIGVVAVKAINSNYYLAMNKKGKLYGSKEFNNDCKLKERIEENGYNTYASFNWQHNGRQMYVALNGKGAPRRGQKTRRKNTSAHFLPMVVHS

[16] = test system: glycogen synthase kinase-3 (GSK3A per assay name; protocol says GSK3B); assay: GSK3 binders on small-molecule microarrays, primary screen, biochemical, small-molecule microarray, 635 nm fluorescence, GSK3A (AID 1103); details: small-molecule microarray binding, fluorescence 635 nm; higher = more signal; further: the record names both GSK3A and GSK3B
[17] = biological target: Epidermal growth factor receptor (Homo sapiens) (UniProt P00533); assay: EGFR binders on small-molecule microarrays, primary screen, biochemical, small-molecule microarray, 635 nm fluorescence (AID 1104); details: EGFR binding, higher = more signal;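 further: score merges 667 nm emission intensity with spot signal to noise over triplicate slides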
Chain of Epidermal growth factor receptor (Homo sapiens) (P00533 whole entry, looked up): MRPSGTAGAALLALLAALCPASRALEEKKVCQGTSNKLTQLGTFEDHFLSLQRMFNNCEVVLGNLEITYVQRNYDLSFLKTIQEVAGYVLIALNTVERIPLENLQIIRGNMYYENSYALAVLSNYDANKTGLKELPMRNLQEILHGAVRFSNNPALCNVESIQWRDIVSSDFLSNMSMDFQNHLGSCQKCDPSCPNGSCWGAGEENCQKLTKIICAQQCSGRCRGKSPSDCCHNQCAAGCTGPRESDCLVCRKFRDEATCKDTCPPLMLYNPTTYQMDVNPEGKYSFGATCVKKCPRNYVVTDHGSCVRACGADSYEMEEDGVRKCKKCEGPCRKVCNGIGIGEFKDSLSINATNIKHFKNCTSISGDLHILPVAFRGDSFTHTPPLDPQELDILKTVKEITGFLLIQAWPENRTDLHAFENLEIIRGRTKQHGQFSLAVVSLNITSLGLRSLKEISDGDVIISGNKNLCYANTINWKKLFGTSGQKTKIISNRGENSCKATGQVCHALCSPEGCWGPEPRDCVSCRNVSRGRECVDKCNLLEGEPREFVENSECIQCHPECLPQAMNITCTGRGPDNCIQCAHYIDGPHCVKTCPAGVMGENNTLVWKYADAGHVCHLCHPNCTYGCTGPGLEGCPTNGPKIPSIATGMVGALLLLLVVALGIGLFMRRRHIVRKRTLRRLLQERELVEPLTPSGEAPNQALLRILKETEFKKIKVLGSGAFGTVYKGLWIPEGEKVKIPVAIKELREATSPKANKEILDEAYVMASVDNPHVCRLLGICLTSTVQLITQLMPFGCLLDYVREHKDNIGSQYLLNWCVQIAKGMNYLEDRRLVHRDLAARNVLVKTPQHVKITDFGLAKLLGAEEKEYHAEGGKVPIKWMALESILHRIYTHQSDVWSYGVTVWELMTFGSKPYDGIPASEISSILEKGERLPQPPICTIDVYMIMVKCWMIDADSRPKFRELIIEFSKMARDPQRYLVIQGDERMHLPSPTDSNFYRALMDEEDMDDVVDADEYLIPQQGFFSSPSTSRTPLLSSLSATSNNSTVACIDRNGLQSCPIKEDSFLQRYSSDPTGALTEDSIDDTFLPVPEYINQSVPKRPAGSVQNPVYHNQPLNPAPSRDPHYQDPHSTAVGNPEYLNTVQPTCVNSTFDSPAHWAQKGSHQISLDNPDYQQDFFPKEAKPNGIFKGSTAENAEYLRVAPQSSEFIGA

[18] = biological target: Follistatin-related protein 3 (Homo sapiens) (UniProt O95633); assay: FSTL3 binders on small-molecule microarrays, primary screen, biochemical, small-molecule microarray, 635 nm fluorescence (AID 1105); details: FSTL3 binding, higher = more signal;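 further: score merges emission near 667 nm and signal to noise per printed spot across three slides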
Chain of Follistatin-related protein 3 (Homo sapiens) (O95633 whole entry, looked up): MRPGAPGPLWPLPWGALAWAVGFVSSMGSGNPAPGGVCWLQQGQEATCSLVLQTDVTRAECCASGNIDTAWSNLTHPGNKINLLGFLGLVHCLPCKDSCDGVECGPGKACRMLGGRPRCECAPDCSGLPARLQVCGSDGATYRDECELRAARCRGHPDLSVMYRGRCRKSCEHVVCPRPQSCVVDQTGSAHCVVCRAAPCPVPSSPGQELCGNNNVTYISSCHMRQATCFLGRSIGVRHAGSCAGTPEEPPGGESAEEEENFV

[19] = biological target: Dickkopf-related protein 1 (Homo sapiens) (UniProt O94907); assay: DKK1 binders on small-molecule microarrays, primary screen, biochemical, small-molecule microarray, 635 nm fluorescence scan (AID 1106); details: DKK1 binding, higher = more signal;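 further: score merges emission near 667 nm with signal to noise over three replicate slides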
Chain of Dickkopf-related protein 1 (Homo sapiens) (O94907 whole entry, looked up): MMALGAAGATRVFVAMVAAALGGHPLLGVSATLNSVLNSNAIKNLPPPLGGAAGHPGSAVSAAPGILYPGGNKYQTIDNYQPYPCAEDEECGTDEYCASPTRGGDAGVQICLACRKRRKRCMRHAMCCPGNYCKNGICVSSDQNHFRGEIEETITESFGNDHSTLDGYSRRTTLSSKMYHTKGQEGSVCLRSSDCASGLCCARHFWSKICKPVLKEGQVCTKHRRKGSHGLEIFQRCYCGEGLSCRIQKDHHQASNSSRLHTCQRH

[20] = test system: Inhibin beta A chain (activin A); assay: INHBA (activin A) binders on microarrays, primary screen, biochemical, small-molecule microarray, 635 nm fluorescence scan (AID 1107); details: small-molecule microarray binding, higher = more signal;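 further: mouse activin A protein probed at 4.33 µg/mL on printed slides; score merges bound-protein fluorescence near 667 nm with spot signal-to-noise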

SMILES	composite z-score [1]	z-score [2]	z-score [3]	z-score [4]	composite z-score [5]	z-score [6]	composite z-score [7]	composite z-score [8]	composite z-score [9]	composite z-score [10]	composite z-score [11]	composite z-score [12]	composite z-score [13]	z-score [14]	composite z-score [15]	composite z-score [16]	composite z-score [17]	composite z-score [18]	composite z-score [19]	composite z-score [20]
CCOC(=O)C1=CC[C@@H](c2ccccc2)N(S(=O)(=O)c2ccc(C)cc2)[C@H]1C#N	0.811	0.0536 (inactive)	-1.06 (inactive)	0.281 (inactive)	2.99	-0.121 (inactive)	-0.0179	-0.14	0.612	0.0985	1.54	0.507	0.56	0.705 (inactive)	0.417	0.73	-0.106	-0.111	-0.377	-0.0426
CC(C)(C)OC(=O)CC[C@]1(C(=O)N2CCOCC2)N=C(c2ccc(OCCCO)cc2)O[C@H]1c1ccccc1CN=[N+]=[N-]	1.55	-0.673 (inactive)	0.306 (inactive)	-0.611 (inactive)	3.32	-0.798 (inactive)	-0.127	1.79	0.725	-0.044	1.61	0.528	0.885	-0.371 (inactive)	1.4	1.32	-0.0261	1.08	-0.0465	0.543
CCCC[C@H]1OB(O)C[C@H]2C1=C(COC)C[C@H]1C(=O)C=CC(=O)[C@H]12	1.42	0.275 (inactive)	-1.56 (inactive)	-0.293 (inactive)	0.117	0.898 (inactive)	-0.0798	0.747	0.936	-0.071	0.351	-0.177	-0.461	0.635 (inactive)	0.6	0.385	0.645	1.07	0.717	1.21
COc1ccccc1CN1C(=O)c2ccccc2[C@@H](C(=O)NCCCN(C)C)[C@@H]1c1ccc(CO)cc1	-1.06	-0.376 (inactive)	-2.26 (inactive)	-1.63 (inactive)	-1.07	0.874 (inactive)	-0.135	-0.649	-0.784	-0.111	1.31	0.503	-0.205	-0.0655 (inactive)	0.0373	-0.841	-0.127	-0.235	0.271	0.545
CN(C)CCCC[C@@H]1NC(=O)[C@@H]2C[C@H](C(=O)NCCCCCCNC(=O)CS)[C@H](c3cccc(OCCO)c3)N2C1=O	1.39	-0.283 (inactive)	-0.0576 (inactive)	-0.471 (inactive)	1.18	-0.142 (inactive)	0.0575	0.333	0.131	0.124	1.59	0.0307	0.358	-0.162 (inactive)	0.419	0.842	-0.247	-0.0613	0.735	-0.0529
C=CCC(OC(C)=O)[C@@H]1[C@@H](N(Cc2ccc(-c3cccc(C(F)(F)F)c3)o2)C(=O)Cc2ccc(F)cc2)c2cc(OCCCO)ccc2N1C(=O)c1ccc2ccccc2c1 (stereo not given in full)	-1.22	-0.428 (inactive)	0.498 (inactive)	-1.2 (inactive)	-0.305	-0.381 (inactive)	-0.0485	0.0055	-0.35	0.0804	0.819	-0.185	0.429	-0.182 (inactive)	-0.701	-1.87	-0.659	0.199	-0.0392	1.08
COCCOC(=O)N1C(=O)[C@@]2(c3cc(C#CC4=CCCCC4)ccc31)[C@H](C(=O)N1CCN(c3ncccn3)CC1)[C@H]1C(=O)O[C@H](c3ccccc3)[C@H](c3ccccc3)N1[C@@H]2c1ccccc1OCCO	1.53	1.3 (inactive)	0.683 (inactive)	4.42 (inactive)	2.75	1.96 (inactive)	-0.0687	1.14	1.04	-0.0749	0.419	-0.082	-0.296	-0.544 (inactive)	1.3	1.28	0.396	1.19	0.402	0.451
CCOC(=O)C1=C[C@@H](C(C)(C)C)N(S(=O)(=O)c2ccc(C)cc2)[C@H]1c1ccccc1Cl	1.53	0.168 (inactive)	2.3 (inactive)	2.15 (inactive)	2.61	-0.766 (inactive)	0.144	0.614	1.05	0.0522	0.993	1.18	1.11	-0.232 (inactive)	0.915	1.29	0.292	1.18	0.0627	0.0829
CCCC[C@@H]1C[C@H]1[C@@H](NC(=O)Cc1ccccc1)c1ccc(Cl)cc1	0.576	0.0911 (inactive)	-1.16 (inactive)	1.68 (inactive)	3.14	-0.76 (inactive)	0.105	1.34	1.03	0.218	0.906	1.22	1.45	-0.0981 (inactive)	0.592	0.937	0.0572	0.868	-0.946	0.674
COCCCNC(=O)[C@@H]1c2ccccc2C(=O)N(Cc2cc(C(F)(F)F)cc(C(F)(F)F)c2)[C@H]1c1ccc(CO)cc1	-0.217	0.109 (inactive)	0.144 (inactive)	-0.405 (inactive)	0.928	0.329 (inactive)	-0.164	-0.441	-0.305	0.45	-1.09	1.15	0.291	-0.475 (inactive)	-0.0413	0.0135	-0.301	0.142	0.346	0.92
